Only some compounds are listed: those with a hit (about 3.9% of all), similar ones and a draw of the others.
CCHFV vOTU inh = CCHFV vOTU protease inhibition. Pep-AMC fluorescence. inhibition, % at 11.5 µM. 0.55% of 370,000 active. AID 651958; in the data active means inhibition above about 30%; further: 0% = vehicle wells with enzyme and 100% = no enzyme wells
BoNT-F LC inh = inhibitors of Botulinum neurotoxin F light chain protease; 0.22% of 360,000 active; inhibition, % at 10 µM; Multiplex microsphere protease cleavage assay, flow cytometry; AID 588497; in the data active means inhibition above about 35%, passing the limit was not always enough; inconclusive means no clear call, values can overlap the other calls; further: plate controls were buffer without enzyme for full effect and enzyme alone for no effect
3CLpro inhibitor = SARS-CoV 3CLpro protease inhibition | P0C6X7 | recombinant SARS-CoV 3CLpro, quenched FRET peptide cleavage | inhibition, % at 6 µM | 0.14% of 290,000 active; in the data active means inhibition above about 12%
BoNT A protease = blocks Botulinum neurotoxin A light chain protease; 0.17% of 360,000 active; multiplex microsphere protease substrate cleavage, flow cytometry; inhibition, % at 10 µM; AID 588499; further: plate controls were buffer without enzyme for full effect and enzyme alone for no effect
Bead autofluor = counter-screen for toxin protease inhibitors: compound fluorescence; fluorescence intensity (test concentration not listed); 3.1% of 360,000 active; compound autofluorescence counterscreen, microsphere flow cytometry; active compounds read high; in the data active means fluorescence intensity above about 16000; inconclusive means no clear call, values can overlap the other calls
Anthrax LF prot = anthrax lethal factor protease inhibition. inhibition, % at 10 µM. P15917. multiplex microsphere protease cleavage assay, LF. 0.12% of 360,000 active. AID 588501; further: plate controls were buffer without enzyme for full effect and enzyme alone for no effect
Target sequence (P15917 whole entry, looked up): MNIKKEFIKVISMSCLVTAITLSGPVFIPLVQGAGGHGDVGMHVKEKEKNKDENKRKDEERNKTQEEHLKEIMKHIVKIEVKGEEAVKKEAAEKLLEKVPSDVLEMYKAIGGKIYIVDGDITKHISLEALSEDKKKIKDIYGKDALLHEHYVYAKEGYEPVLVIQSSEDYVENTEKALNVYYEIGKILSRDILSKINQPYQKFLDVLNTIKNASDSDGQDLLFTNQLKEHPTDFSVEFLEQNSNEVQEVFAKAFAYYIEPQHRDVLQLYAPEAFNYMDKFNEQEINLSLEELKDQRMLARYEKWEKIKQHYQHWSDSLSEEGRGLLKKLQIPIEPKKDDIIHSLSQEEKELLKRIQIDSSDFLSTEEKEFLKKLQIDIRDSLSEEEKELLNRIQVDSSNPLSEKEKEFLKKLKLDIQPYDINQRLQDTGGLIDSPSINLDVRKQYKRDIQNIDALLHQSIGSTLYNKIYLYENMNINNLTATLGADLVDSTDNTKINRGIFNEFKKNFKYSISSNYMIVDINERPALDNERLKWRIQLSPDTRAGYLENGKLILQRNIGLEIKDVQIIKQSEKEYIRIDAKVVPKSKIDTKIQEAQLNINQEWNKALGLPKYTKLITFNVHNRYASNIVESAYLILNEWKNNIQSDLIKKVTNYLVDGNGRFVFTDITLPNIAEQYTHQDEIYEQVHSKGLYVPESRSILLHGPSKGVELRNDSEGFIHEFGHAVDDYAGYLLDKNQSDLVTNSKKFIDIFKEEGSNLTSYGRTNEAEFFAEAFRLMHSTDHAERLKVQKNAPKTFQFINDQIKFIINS
* marks the source's active call; other numbers are inactive results; ? = inconclusive; . = no result given. Unless noted, no stated cut-off is given here; in the data, active means inhibition above about 30%; inconclusive means no clear call, values can overlap the other calls; inactive means below that.

SMILES	CCHFV vOTU inh	BoNT-F LC inh	3CLpro inhibitor	BoNT A protease	Bead autofluor	Anthrax LF prot
CCN(C(=O)Cc1c(C(=O)O)[nH]c2ccccc12)c1cc(OC)ccc1OC	7.7	-1.1	-0.2	0.3	20129*	-4.0
O=C(Nc1ccc(Br)cc1)OC1CC2CC1[C@H]1CCCCN1[C@H]2Cc1ccccc1 (stereo not given in full)	3.8	.	.	.	.	.
O=C(c1ccc(-c2ccc([N+](=O)[O-])cc2)o1)N1CCCCC1	24.2	-5.1	-9.3	1.8	2824	0.1
CCOC(=O)C1=C(COC(=O)c2cc(S(=O)(=O)N(C)C)ccc2C)NC(=O)NC1C (stereo not given)	-2.1	-0.1	.	1.0	2845	3.1
COc1ccc(C(=O)NCC(=O)c2ccccc2)cc1	-9.9	?	4.6	-0.7	4045	-4.6
CCOc1ccccc1NC(=O)COC(=O)c1nc2nccc(C)n2n1	-6.8	-0.9	.	-0.2	3567	5.8
Cn1c(CCNC(=O)c2ccccc2)nc2cc(NC(=O)C3CCCCC3)ccc21	-12.6	1.9	5.7	2.6	18656*	-0.7
CCn1c(Cc2ccccc2)nnc1SCC(=O)Nc1ccc2c(c1)OCCO2	3.0	18.8	-5.9	?	17692*	-15.6
O=C(CSc1ncnc2c1oc1ccccc12)Nc1cccc(F)c1	-1.8	0.2	0.4	-0.6	4331	-6.0
CC(C)(C)NC(=O)COC(=O)c1ccc(NC(=O)CC#N)cc1	14.4	3.2	1.0	0.1	4604	5.7
CCc1nc2sc3ccccc3c(=O)c2c(=O)n1CCOC	0.1	1.0	5.3	1.3	19591*	-3.9
COc1ccc(NC(=O)c2sc3nc(N4CCOCC4)c4c(c3c2N)CC(C(C)C)OC4)c(OC)c1 (stereo not given)	15.0	1.3	1.2	-0.1	4599	-0.5
CCOc1ccc(C(=O)Nc2nnc(C)s2)cc1OCC	5.5	3.6	-3.9	?	20767*	-5.4
COc1ccccc1N(Cc1cc(=O)[nH]c2ccccc12)C(=O)c1ccccc1	10.6	5.8	1.9	-1.4	4743	2.1
COCCn1c(C(C)C)nc2sc3ccccc3c(=O)c2c1=O	.	5.7	1.5	?	19469*	-8.2
COc1ccccc1NC(=O)CSc1ncnc2c1oc1ccccc12	6.0	0.5	-7.6	0.8	20328*	-2.3
COc1cc(N2CCCC2)c(OC)cc1/C=C(/C#N)c1ccc(F)cc1	-6.0	34.9*	-2.8	1.1	7730	-5.9
O=S(=O)(N1CCCCCC1)N1CCN(S(=O)(=O)N2CCCCC2)CC1	-2.2	2.8	0.3	1.3	19718*	-0.2
CN(CCc1ccccc1)C(=O)c1ccc2c(c1)ncn2C1CCCCC1	-6.6	.	.	.	.	.
CC(C)(CO)Nc1nc(Cl)nc(NC2CCCCC2)n1	-1.1	-1.7	-2.7	-0.1	6094	-13.0
COC(=O)c1ccc2c(c1)NC(=O)C(N1CCCC1)S2 (stereo not given)	-2.5	3.0	-4.3	2.1	19419*	2.7
Nc1cnccc1C(=O)O	11.2	-8.0	-1.7	-0.7	4473	-2.7
COc1ccc(N(CC(=O)N2CCOCC2)S(C)(=O)=O)cc1Cl	5.6	14.7	-0.8	2.3	3423	6.7
Cc1cc(S(=O)(=O)Nc2cc(C)c(O)c(C)c2)c(C)s1	-13.3	-5.0	-0.9	-2.8	16803*	-5.6
NC(=O)CC1NC(=O)c2ccccc21 (stereo not given)	9.6	1.9	3.9	0.2	23615*	2.4
SMILES	CCHFV vOTU inh	BoNT-F LC inh	3CLpro inhibitor	BoNT A protease	Bead autofluor	Anthrax LF prot
C=C(C)CSc1nc2c(cc1C#N)CCC2	-0.7	2.7	-4.7	-0.5	4166	4.4
C=CCn1c(O)c(C(C)=NCc2cccnc2)c(=O)[nH]c1=O	-5.6	-3.5	-5.4	-1.8	17471*	-1.9
O=C(CN1C(=O)CC(c2ccco2)Sc2ccccc21)NCC1CCCO1 (stereo not given)	-10.5	0.5	-2.7	?	23515*	-7.5
Nc1cnn(Cc2ccc(F)cc2)c1	5.6	0.8	-1.5	-0.5	4622	-0.1
O=C(Nc1cccc2ncccc12)c1ccc(-c2ccc(Br)cc2)o1	9.0	7.4	3.4	6.0	20512*	-20.4
Cc1cc(C(F)(F)F)nn1CCCNC(=O)c1cnccn1	-2.6	-0.4	-1.0	?	23254*	-2.3
O=C(NCc1cccs1)C1CCCN(c2nc3ccccc3o2)C1 (stereo not given)	11.9	0.8	0.8	1.2	16144*	0.8
CCCCCCNC(=O)CCNC(=O)c1cc(OC)c(OC)c(OC)c1	2.6	0.2	-1.4	-0.2	22280*	1.2
Cc1cc(NS(=O)(=O)c2ccc(NC(=O)COc3ccccc3Cl)cc2)no1	2.0	-8.8	-1.8	-3.6	24447*	-4.4
CC(C)CC(=O)N1CCN(c2ccc([N+](=O)[O-])c(NCc3ccccc3)c2)CC1	30.9*	4.0	2.2	0.3	3785	-4.2
CCOC(=O)c1[nH]c(C)c(C(=O)Nc2cccc(Cl)c2C)c1C	-4.7	3.4	-2.8	2.6	19613*	-4.1
O=C(Nc1ccc(Cl)cc1)Nc1ccc(Br)cn1	-0.9	10.4	-1.7	-1.2	4051	3.1
COc1ccc(S(=O)(=O)N2CCC(C(=O)NCC3CC3)CC2)cc1	14.0	4.6	-1.0	-1.8	3057	3.7
OCC[C@H]1NCc2cc(CO)cc(-c3ccccc3)c21	9.4	2.6	.	0.1	3405	-2.7
O=C(CSc1nnc(C2CC2)n1C1CC1)c1ccccc1F	0.4	9.5	.	0.7	4492	2.2
O=C(O)c1ccc2c(c1)NC(=O)C(N1CCCC1)S2 (stereo not given)	-7.6	2.1	1.1	1.2	15935	-4.1
CC(C)NC(=O)N(C)C[C@@H]1Oc2cc(C#Cc3ccccn3)ccc2S(=O)(=O)N([C@@H](C)CO)C[C@H]1C	18.7	-5.6	.	0.1	3545	1.9
CC(=O)c1cc(NC(=O)c2ccc(Cl)cc2)c(=O)oc1/C=C/N(C)C	0.2	1.3	4.9	?	25493*	1.5
CN1CCN(C2OC(=O)c3ccccc32)CC1 (stereo not given)	-3.9	-3.0	-1.0	-2.3	17143*	0.8
CCn1nc(C)c(/C=C/C(=O)Nc2ccc(C)cc2C)c1C	17.1	38.8*	-0.7	4.7	2035	2.1
CCS(=O)(=O)c1cc([N+](=O)[O-])c(Sc2ccccc2NC(C)=O)s1	6.5	.	3.6	.	.	.
COC(=O)c1ccc(Cl)c(NC(=O)CN(c2ccc3c(c2)OCO3)S(C)(=O)=O)c1	-4.2	6.7	0.7	4.4	20796*	-10.8
CCOC(=O)c1[nH]c(C)c(C(=O)NCCCOC(C)C)c1C	-2.5	-4.6	-0.6	-3.7	21373*	-0.7
O=c1cc(/C=C/c2ccccc2)oc2ccccc12	-0.1	5.9	5.1	?	22100*	1.1

Compound activity as filed in PubChem.
